Six compounds from PubChem BioAssay can be followed below.

Experiment [1] in a line: compounds binding Alexa647 anti-His antibody – biochemical, small-molecule microarray, 635 nm fluorescence, artefact control for SMM control protein annotation, primary screen (AID 1128).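 Note: score merges feature fluorescence with signal-to-noise for each printed compound spot.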 Conditions: higher = more signal.
In experiment [2] the test system is Human papillomavirus type 1a E7 protein (residues 1-88). Kind of experiment: HPV1a E7 small-molecule binders, primary screen, biochemical, small-molecule microarray, residues 1-88, 635 nm (AID 1129). Conditions: small-molecule microarray binding, fluorescence 635 nm; higher = more signal.
For experiment [3], the target named is Focal adhesion kinase 1 (Homo sapiens) (UniProt Q05397). Kind of experiment: PTK2 protein binding on printed compound slides – biochemical, small-molecule microarray, 635/667 nm fluorescence, BSA, DTT, primary screen (AID 1130).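 Note: composite of spot emission at 667 nm and signal to noise over triplicate slides.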 The following applies: 635 nm fluorescence, higher = more signal.
The test system of experiment [4] is Fibrinogen (Alexa647-labelled). Kind of experiment: Alexa647-fibrinogen binding to printed small molecules – biochemical, small-molecule microarray, 635/667 nm fluorescence, artefact control for SMM control-protein annotation, profiling panel (AID 1131).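 Note: z-score merges 667 nm fluorescence with per-spot signal-to-noise over triplicate slides.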 Conditions: fibrinogen-A647 binding fluorescence, higher = more signal.
The target of experiment [5] is Follistatin (Homo sapiens) (UniProt P19883). Kind of experiment: FST protein binding to printed compounds – biochemical, small-molecule microarray, 635/667 nm fluorescence, primary screen (AID 1132). The following applies: 635 nm fluorescence, higher = more signal.
Experiment [6] concerns the target Fibroblast growth factor 2 (Homo sapiens) (UniProt P09038). In words: basic fibroblast growth factor binding to printed compounds – biochemical, small-molecule microarray, 635/667 nm fluorescence, primary screen (AID 1133). The following applies: FGF2, fluorescence 635/667, higher = more signal.
Experiment [7] is described as follows: JC-1 mitochondrial potential readout, lung cancer cells – cell-based, A549, JC-1 fluorescence, basal, 24 h, 100 nL, profiling panel (AID 1138).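 Note: A549 lung adenocarcinoma cells under basal conditions with no added stimulus; test concentration not given here.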 The following applies: higher = more signal.
The next experiment relates to Lefty1. In words: Lefty1 protein binding to printed compounds – biochemical, small-molecule microarray, 635/667 nm fluorescence, primary screen (AID 1139). Conditions: fluorescence 635/667, higher = more signal.
Experiment [8] deals with wheat germ agglutinin (Triticum aestivum), Alexa647-labelled. Kind of experiment: Alexa647-WGA lectin binding to printed small molecules – biochemical, small-molecule microarray, 635/667 nm fluorescence, artefact control for SMM control-protein annotation, profiling panel (AID 1140).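 Note: score merges 667 nm feature emission with signal to noise over triplicate slides.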 Conditions: WGA-A647 binding, 635 nm fluorescence, higher = more signal.
Experiment [9] has as its target Luciferin 4-monooxygenase (Photinus pyralis) (UniProt P08659). Kind of experiment: inhibition of purified Photinus pyralis luciferase – biochemical, luminescence, purified enzyme, 2006 set, primary screen (AID 1141).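 Note: cell-free assay with purified firefly luciferase at 100 ng per well in PBS; test concentration not given here.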 The following applies: purified firefly luciferase, SteadyGlo luminescence, 30 min; higher = more signal, called active from +8 up or from −8 down.
Experiment [10] concerns Wnt5a (protein binding on small-molecule microarray). Kind of experiment: small molecules binding Wnt5a protein – biophysical, small-molecule microarray, 635/667 nm fluorescence, primary screen (AID 1142).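 Note: fluorescence read at 667 nm with signal to noise per printed feature.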 Conditions: 635 nm fluorescence, higher = more signal.
Experiment [11] in a line: ATP-based viability of Huh7 replicon cells – cell-based, CellTiter-Glo luminescence, basal, 48 h, cytotoxicity control for HCV replication inhibitor project, primary screen (AID 1143).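 Note: Huh7 hepatoma cells carrying a hepatitis C replication reporter with no stimulus; test concentration not given here.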 Conditions: higher = more signal, called active from +8 up or from −8 down. (A replicon is a self-replicating genome or part of one, used to study replication in cells.)
Experiment [12] is described as follows: basal CRE-LacZ reporter activity in PC12 – cell-based, unstimulated, primary screen (AID 1145). The following applies: no forskolin, luminescence, 4.5 h, higher = more signal, called active from +8 up or from −8 down.
A short description of experiment [13]: forskolin-driven CRE-LacZ activity in PC12 – cell-based, CRE-LacZ reporter, forskolin-stimulated, primary screen (AID 1146).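 Note: PC12 cells with 6xCRE LacZ reporter stimulated by forskolin 10 µM; beta-galactosidase reporter signal reflecting CREB driven transcription.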 Conditions: luminescence, 4.5 h, higher = more signal, called active from +8 up or from −8 down.
The target in experiment [14] is Streptavidin (Streptomyces avidinii) (UniProt P22629). In words: compounds binding control protein streptavidin – biophysical, small-molecule microarray, 635/667 nm fluorescence, artefact control for SMM compound annotation, primary screen (AID 1147).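 Note: signal reflects streptavidin binding to arrayed compounds as a control protein.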 Conditions: higher = more signal.
Experiment [15] can be described thus: probe aInhba binding on compound microarray – biochemical, small-molecule microarray, 635/667 nm fluorescence, primary screen (AID 1148).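 Note: score merges 667nm spot fluorescence with signal-to-noise for antibody binding to printed compounds.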 Conditions: higher = more signal.
Experiment [16] has as its target Torsin-1A (Homo sapiens) (UniProt O14656). Kind of experiment: TOR1A wild-type binding on microarray – cell lysate, small-molecule microarray, lysate, 635/667 nm, primary screen (AID 1149). Conditions: COS7 hTOR1A-WT lysate, 635 nm fluorescence, higher = more signal.
Experiment [17] shares this target. In words: torsin A mutant lysate binding on microarrays – cell lysate, small-molecule microarray, COS7 lysate, 635/667 nm fluorescence, primary screen (AID 1150).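 Note: score pools 667 nm emission and signal to noise measuring lysate protein binding.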 The following applies: COS7 hTOR1A mutant lysate, 635 nm fluorescence, higher = more signal.
Experiment [18] concerns Sonic hedgehog protein (Shh). In words: Sonic hedgehog microarray binding compounds – biochemical, small-molecule microarray, 635/667 nm fluorescence, primary screen (AID 1151).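 Note: Shh protein binding to compounds spotted on small-molecule microarray slides; score combines spot fluorescence intensity with signal-to-noise across triplicate slides.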 Conditions: 635 nm fluorescence, higher = more signal.

Active and inactive are the calls of the source.

Sequence of Focal adhesion kinase 1 (Homo sapiens) (Q05397 whole entry, looked up): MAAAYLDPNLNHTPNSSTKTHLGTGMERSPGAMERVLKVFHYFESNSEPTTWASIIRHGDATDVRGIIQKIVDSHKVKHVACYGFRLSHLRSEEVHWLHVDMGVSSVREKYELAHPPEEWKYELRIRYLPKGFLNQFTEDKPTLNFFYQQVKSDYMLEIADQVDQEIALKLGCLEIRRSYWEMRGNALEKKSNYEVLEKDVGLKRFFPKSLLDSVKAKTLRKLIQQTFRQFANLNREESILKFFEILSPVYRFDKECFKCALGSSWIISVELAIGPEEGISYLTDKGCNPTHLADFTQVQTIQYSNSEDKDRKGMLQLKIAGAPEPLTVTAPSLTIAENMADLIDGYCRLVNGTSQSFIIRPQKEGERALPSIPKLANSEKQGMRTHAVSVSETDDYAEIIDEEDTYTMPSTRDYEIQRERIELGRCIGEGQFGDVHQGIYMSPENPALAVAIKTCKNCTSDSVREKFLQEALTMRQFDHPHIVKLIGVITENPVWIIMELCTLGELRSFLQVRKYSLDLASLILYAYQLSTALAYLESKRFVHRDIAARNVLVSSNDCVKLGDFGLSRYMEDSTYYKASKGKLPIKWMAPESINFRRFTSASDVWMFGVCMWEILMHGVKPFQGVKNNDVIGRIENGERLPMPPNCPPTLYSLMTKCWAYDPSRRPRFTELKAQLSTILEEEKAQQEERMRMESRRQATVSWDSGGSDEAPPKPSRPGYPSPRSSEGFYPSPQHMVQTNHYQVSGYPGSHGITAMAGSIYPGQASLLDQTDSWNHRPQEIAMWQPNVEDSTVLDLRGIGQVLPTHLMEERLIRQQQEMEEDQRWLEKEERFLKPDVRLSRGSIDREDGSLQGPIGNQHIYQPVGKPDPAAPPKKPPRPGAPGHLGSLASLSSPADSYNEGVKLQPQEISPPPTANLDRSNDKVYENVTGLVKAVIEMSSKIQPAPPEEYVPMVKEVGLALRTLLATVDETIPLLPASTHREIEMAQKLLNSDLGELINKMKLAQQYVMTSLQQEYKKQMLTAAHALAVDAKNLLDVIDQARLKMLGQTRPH
Sequence of Follistatin (Homo sapiens) (P19883 whole entry, looked up): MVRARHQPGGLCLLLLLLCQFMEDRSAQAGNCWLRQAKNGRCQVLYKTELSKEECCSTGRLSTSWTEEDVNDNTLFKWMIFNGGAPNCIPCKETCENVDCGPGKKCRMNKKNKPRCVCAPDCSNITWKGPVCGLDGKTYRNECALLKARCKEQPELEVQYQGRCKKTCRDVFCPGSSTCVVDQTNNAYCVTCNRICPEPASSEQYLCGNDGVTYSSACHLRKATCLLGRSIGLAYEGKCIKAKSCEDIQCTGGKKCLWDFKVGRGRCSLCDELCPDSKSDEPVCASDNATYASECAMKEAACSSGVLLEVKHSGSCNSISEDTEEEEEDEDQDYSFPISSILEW
Sequence of Luciferin 4-monooxygenase (Photinus pyralis) (P08659 whole entry, looked up): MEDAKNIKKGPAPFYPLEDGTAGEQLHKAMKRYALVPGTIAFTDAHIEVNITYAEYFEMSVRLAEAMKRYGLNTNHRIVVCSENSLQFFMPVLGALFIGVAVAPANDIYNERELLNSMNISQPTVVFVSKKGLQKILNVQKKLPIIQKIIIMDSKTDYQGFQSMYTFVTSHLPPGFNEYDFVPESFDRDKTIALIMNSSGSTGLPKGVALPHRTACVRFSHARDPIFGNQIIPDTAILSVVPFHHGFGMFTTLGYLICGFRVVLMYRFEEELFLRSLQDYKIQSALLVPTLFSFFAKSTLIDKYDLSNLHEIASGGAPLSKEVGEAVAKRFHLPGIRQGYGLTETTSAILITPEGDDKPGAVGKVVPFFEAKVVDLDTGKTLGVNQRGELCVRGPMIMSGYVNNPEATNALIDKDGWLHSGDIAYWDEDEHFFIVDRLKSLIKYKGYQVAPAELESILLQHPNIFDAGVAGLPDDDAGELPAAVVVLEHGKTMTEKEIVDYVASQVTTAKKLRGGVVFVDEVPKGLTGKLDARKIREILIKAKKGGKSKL
Sequence of Fibroblast growth factor 2 (Homo sapiens) (P09038 whole entry, looked up): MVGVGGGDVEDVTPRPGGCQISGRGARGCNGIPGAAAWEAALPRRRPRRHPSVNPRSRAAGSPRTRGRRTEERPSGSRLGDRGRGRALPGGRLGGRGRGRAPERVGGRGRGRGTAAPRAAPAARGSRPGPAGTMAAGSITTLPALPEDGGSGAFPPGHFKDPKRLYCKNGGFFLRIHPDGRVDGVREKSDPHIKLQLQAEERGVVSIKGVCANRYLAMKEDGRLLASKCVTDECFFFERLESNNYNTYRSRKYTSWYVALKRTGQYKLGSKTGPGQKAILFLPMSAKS
Sequence of Torsin-1A (Homo sapiens) (O14656 whole entry, looked up): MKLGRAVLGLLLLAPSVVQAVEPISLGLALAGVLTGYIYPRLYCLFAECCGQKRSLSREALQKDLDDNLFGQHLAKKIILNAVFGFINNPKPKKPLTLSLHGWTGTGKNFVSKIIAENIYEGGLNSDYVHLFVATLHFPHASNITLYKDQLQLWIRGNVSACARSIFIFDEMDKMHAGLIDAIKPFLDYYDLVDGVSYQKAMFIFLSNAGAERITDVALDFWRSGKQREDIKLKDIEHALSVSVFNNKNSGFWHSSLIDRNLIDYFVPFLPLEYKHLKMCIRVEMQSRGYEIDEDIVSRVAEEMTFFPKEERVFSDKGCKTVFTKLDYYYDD
Sequence of Streptavidin (Streptomyces avidinii) (P22629 whole entry, looked up): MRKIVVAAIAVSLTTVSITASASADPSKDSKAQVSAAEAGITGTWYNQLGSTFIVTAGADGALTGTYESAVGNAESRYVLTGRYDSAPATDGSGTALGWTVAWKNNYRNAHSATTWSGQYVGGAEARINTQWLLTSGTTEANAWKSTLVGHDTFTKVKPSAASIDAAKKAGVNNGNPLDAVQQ

In the case of `COCCOC(=O)N1C(=O)[C@@]2(c3cc(C#CCCO)ccc31)[C@H](C(=O)N1CCCCCCC1)[C@H]1C(=O)O[C@H](c3ccccc3)[C@H](c3ccccc3)N1[C@@H]2c1ccc(O)cc1`, the composite z-score is 1.12 in experiment [1]; 1.18 in [2]; 1.49 in experiment [3]; 0.555 in [4]; 1.34 in experiment [5]; 0.661 in [6]. In addition, the composite z-score came out at 0.957 in the experiment on Lefty1; 1.1 in experiment [8]; 0.138 in [10]; 1 in experiment [14]; 0.74 in experiment [15]; 0.678 with Torsin-1A (Homo sapiens) [16]. Also, the composite z-score turned out to be 0.922 in the experiment with Torsin-1A (Homo sapiens) [17] and 1.06 in experiment [18]. Further, the z-score is 1.65 in experiment [7]; -0.888 (inactive) in experiment [9]; -4.07 (inactive) in [11]; -0.815 (inactive) in [12]; -1.28 (inactive) in experiment [13].

For `COC(=O)C[C@H]1O[C@]2(C(=O)N(C)c3ccccc32)[C@@H](C)[C@@H]1[Si](C)(C)c1ccc(OC)cc1`, the composite z-score in [1] was 0.284; in [2] it was 0.824; in experiment [3], 0.0035; in [4] it was 0.728; in experiment [5] it was 0.328; in [6], 0.792. Also, the composite z-score is 1.33 in the experiment on Lefty1; 0.332 in [8]; 0.259 in [10]; 0.781 in [14]; 0.138 in experiment [15]; 0.639 in the experiment with Torsin-1A (Homo sapiens) [16]. Besides, the composite z-score in the experiment with Torsin-1A (Homo sapiens) [17] is 0.236; in experiment [18] it was 0.661. Besides, the z-score was 0.569 in experiment [7]; -0.274 (inactive) in experiment [9]; -4.23 (inactive) in experiment [11]; 2.23 (inactive) in [12]; -1.58 (inactive) in experiment [13].

Regarding `C=CCc1cccc([C@H]2N[C@H](C(=O)O)CC[C@@H]2C)c1`, the composite z-score in [1] came to 0.7; in experiment [2], 0.297; in experiment [3] it was 1.34; in experiment [4] it was 0.172; in [5], 0.648; in [6], 0.972. The composite z-score was 0.825 in the experiment on Lefty1; -0.173 in experiment [8]; 0.023 in experiment [10]; -0.0599 in [14]; -0.101 in [15]; 0.352 with Torsin-1A (Homo sapiens) [16]. Also, the composite z-score turned out to be 0.122 with Torsin-1A (Homo sapiens) [17] and 1.54 in experiment [18]. Moreover, the z-score in experiment [7] was 0.809; in [9], -0.42 (inactive); in experiment [11], 0.0815 (inactive); in [12] it was 1.46 (inactive); in experiment [13] it was -0.675 (inactive).

As to `CCC(=O)[C@]12O[C@@]3([C@@H]4C(=O)OCC[C@@H]41)N(CC)C(C)=C(C(=O)OC)[C@@H](c1ccccc1)N3C2=O`, the composite z-score in [1] is 1.41; in [2], -1.67; in experiment [3], 0.335; in experiment [4], -0.62; in experiment [5] it was 0.754; in [6], 0.111. Further, the composite z-score with Lefty1 is 0.373; in experiment [8], -0.0702; in experiment [10] it was -0.0488; in experiment [14], -0.194; in experiment [15], -0.283; with Torsin-1A (Homo sapiens) [16], -0.0028. For the same compound, the composite z-score with Torsin-1A (Homo sapiens) [17] was -0.063; in experiment [18] it was 1.92. The z-score in [7] is -0.404; in [9] it was -0.533 (inactive); in [11], -3.62 (inactive); in [12], -0.0708 (inactive); in experiment [13], -1.58 (inactive).

In the case of `CC(C)[Si]1(C(C)C)OCc2cc(C3CC3)nc(-c3ccccc3)c21`, the composite z-score was -1.42 in [1]; -0.722 in experiment [2]; -0.294 in [3]; -0.742 in experiment [4]; 0.441 in [5]; -0.5 in [6]. For the same compound, the composite z-score in the experiment on Lefty1 was -0.165; in experiment [8] it was -0.625; in experiment [10] it was -0.125; in experiment [14], -0.0842; in experiment [15], -0.108; with Torsin-1A (Homo sapiens) [16], 0.188. In addition, the figures for the composite z-score (in the experiment with Torsin-1A (Homo sapiens) [17]; in experiment [18]) were 0.127 and 0.545, respectively. In addition, the z-score in experiment [7] was 0.325; in experiment [9], -0.525 (inactive); in experiment [11] it was -1.63 (inactive); in [12], 0.339 (inactive); in experiment [13] it was -1.08 (inactive).

Consider `C=C(COC)/C(=C/C[C@@H](OC(C)=O)c1cccc(OCCO)c1)c1cc(C(=O)OC)ccc1OC`, for which the composite z-score in [1] was -1.25; in experiment [2] it was 0.0995; in experiment [3], -0.453; in experiment [4], -1.09; in experiment [5], 0.954; in [6], 0.202. The composite z-score with Lefty1 was 0.499; in [8] it was -1.12; in experiment [10], 0.0467; in experiment [14] it was -0.798; in [15] it was -0.0221; in the experiment with Torsin-1A (Homo sapiens) [16], 0.284. For the same compound, the composite z-score with Torsin-1A (Homo sapiens) [17] is -0.0193; in [18], 0.654. The z-score in [7] is 1.37; in [9], -2.09 (inactive); in [11], -1.42 (inactive); in experiment [12], 4.69 (inactive); in experiment [13], -1.89 (inactive).
